# Screening data deposited in PubChem by National Center for Advancing Translational Sciences (NCATS).
# The list is not random: actives were taken first. Their share in the collection is about 19%.
# TGFb inhibitor – qHTS for Inhibitors of TGF-b | HepG2 CAGA-GFP TGF-b/SMAD3 reporter, GFP fluorescence, 18 h; TGF-beta stimulated, 500 pg/mL final | AID 588855, 2011 | actives 1.2% (n = 410,000) | Potency, µM (doses to about 46.1 µM), without a hit: top-dose activity, negative = inhibition, most hits filed as inhibitors; further: potency means the concentration at half of the fitted maximal effect; on the % scale 0 is the no-effect control and ±100 the full control effect; nearly all actives have a fitted effect of over 65% in size
#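 GFP signal (ex488/em500-530) from TGF-beta-stimulated HEPG2 CAGA-GFP cells, 500 pg/mL final, 18 h at 37 degrees C in DMEM plus 1% FBS, normalized to unstimulated and DMSO-stimulated controls.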
# ASM inhibitor – Inhibitors of Secretory Acid Sphingomyelinase (S-ASM): qHTS; actives 0.006% (n = 340,000); Potency, µM (series often up to 57.5 µM), inactives show top-dose activity change, negative = inhibition, most hits filed as inhibitors; placental ASM, HMU-PC fluorogenic substrate, 60 min; Sphingomyelin phosphodiesterase (Homo sapiens), P17405; further: potency means the concentration at half of the fitted maximal effect
# Target sequence (P17405 47-631 limits assumed): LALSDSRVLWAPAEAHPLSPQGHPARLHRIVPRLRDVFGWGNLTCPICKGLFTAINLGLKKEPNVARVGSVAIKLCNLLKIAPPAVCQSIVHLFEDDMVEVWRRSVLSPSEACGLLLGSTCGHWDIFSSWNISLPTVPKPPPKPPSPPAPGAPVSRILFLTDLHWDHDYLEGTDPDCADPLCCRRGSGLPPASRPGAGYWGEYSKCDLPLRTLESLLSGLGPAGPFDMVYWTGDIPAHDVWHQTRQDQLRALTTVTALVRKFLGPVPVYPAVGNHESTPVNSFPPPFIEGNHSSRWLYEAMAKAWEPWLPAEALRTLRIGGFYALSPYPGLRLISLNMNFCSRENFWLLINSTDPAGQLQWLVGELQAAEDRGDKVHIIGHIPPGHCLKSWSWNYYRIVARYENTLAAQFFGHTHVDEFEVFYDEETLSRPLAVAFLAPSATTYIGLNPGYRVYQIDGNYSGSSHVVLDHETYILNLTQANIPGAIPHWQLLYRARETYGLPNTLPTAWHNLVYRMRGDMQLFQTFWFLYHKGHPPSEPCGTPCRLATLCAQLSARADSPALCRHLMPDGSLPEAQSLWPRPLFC
#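 Fluorescence read-out (Ex 386 nm, Em 447 nm) after stopping the reaction at pH 10. Enzyme: ASM from human placenta; substrate HMU-PC0, 9 uM final; 60 min, 37 °C. Compound preincubation 10 min, ambient temperature.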
# DT40 TDP1 no CPT – qHTS for Inhibitors of human tyrosyl-DNA phosphodiesterase 1 (TDP1): qHTS in cells in absence of CPT | DT40 Tdp1-/- hTDP1 cells, no CPT, ATP luminescence, 48 h | Potency, µM (highest dose often 46.2 µM), inactives show top-dose activity change, negative = growth inhibition, hits mostly inhibitors | actives 15% (n = 420,000); further: potency means the concentration at half of the fitted maximal effect; on the % scale 0 is the no-effect control and ±100 the full control effect; nearly all actives have a fitted effect of over 55% in size
#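 Compound effects on proliferation are scored in DT40 Tdp1-/-;hTDP1 cells in the absence of CPT. ATP levels (CellTiter-Glo luminescence) are recorded after a ≥48 hr, 37 °C incubation.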
# HepG2 viability – qHTS for Inhibitors of TGF-b: Cytotox Counterscreen. actives 0.76% (n = 410,000). Potency, µM (top dose mostly 46.1 µM), for the others: at the top dose activity change, negative = cytotoxicity, usual class: cytotoxic. AID 588856, 2011. HepG2 CAGA-GFP viability, ATP luminescence, 18 h; further: potency means the concentration at half of the fitted maximal effect
#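 CellTiter-Glo luminescence gave cytotoxicity after 18 hours at 37 degrees C. The cells were HepG2 CAGA-GFP in 1% FBS DMEM, stimulated with 500 pg/mL TGF-beta after compound addition. %Activity was normalised to no-cell wells (complete cell-killing) and DMSO (no toxicity), and curves were fitted and classified.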
# TDP1 cell CPT – qHTS for Inhibitors of human tyrosyl-DNA phosphodiesterase 1 (TDP1): qHTS in cells in presence of CPT | actives 12% (n = 420,000) | Potency, µM (doses to about 46.2 µM), for the others: at the top dose activity change, negative = growth inhibition, usual class: inhibitors | AID 686979, 2013 | chicken DT40 Tdp1-/-;hTDP1 cells + 20 nM CPT, ATP luminescence, 48 h; further: potency means the concentration at half of the fitted maximal effect; on the % scale 0 is the no-effect control and ±100 the full control effect; nearly all actives have a fitted effect of over 55% in size
#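 Chicken DT40 Tdp1-/- cells complemented with human TDP1, 400 cells/well, exposed to compounds plus 20 nM camptothecin for at least 48 h at 37 C; viability read as ATP content by CellTiter-Glo luminescence.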
# IL-1B inflam inh – qHTS for Inhibitors of Inflammasome Signaling: IL-1-beta AlphaLISA Primary Screen. THP-1 LPS/ATP IL-1B secretion, AlphaLISA, 16 h; active compounds read low. activity change, % at 57.5 µM. actives 4.7% (n = 360,000). AID 743279, 2014; in the data active means activity change below about -50%; inconclusive means mostly about -30% to -49%; further: on the % scale 0 is the no-effect control and ±100 the full control effect
#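 THP-1 cells pretreated 1 hr with compounds (up to 57.5 uM final), then stimulated with LPS (250 ng/mL final) plus ATP (1.25 mM final); secreted IL-1B measured by AlphaLISA after 16 hr, decreased signal indicating inhibition.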
# The depositor's hits bear a star; i = inactive; ? = inconclusive; nt = no result given. Unless noted, the call rests on the fitted dose curve; in most records, active means well fitted curve in the direction sought with a large enough effect; inconclusive means small, poorly fitted or top-dose-only effect, or another doubt; inactive means no such curve, though single readings can be large; an effect the other way counts as inactive or inconclusive.
SMILES,TGFb inhibitor,ASM inhibitor,DT40 TDP1 no CPT,HepG2 viability,TDP1 cell CPT,IL-1B inflam inh
Cc1ccccc1CN1C[C@@H]2C[C@@H](c3cn[nH]c3-c3ccccc3)N3CCC[C@@]23C1=O,?,14%,?,-1%,?,-63*
Cc1cncn1CCc1nc2c3ccccc3nc(SCC(=O)Nc3ccccc3F)n2n1,14%,nt,?,-30%,?,nt
Cn1c(CC(=O)NC(C)(C)CO)c(Sc2ccccc2)c2ccccc21,0%,-2%,16µM*,-1%,15µM*,0
O=c1c2ccccc2oc2nc(-c3ccco3)n(Cc3ccccc3)c(=O)c12,-10%,1%,21µM*,-10%,?,11
CSc1cccc(NC(=S)N2CCC(N(C)C3CCCCC3C)CC2)c1 (stereo not given),-16%,1%,?,-34%,10%,-69*
CS(=O)(=O)c1ncc(CO)n1Cc1ccccc1,0%,2%,11%,-14%,15%,12
Cc1ccc(S(=O)(=O)C2(C(=O)Nc3ccc(Cl)c(C(F)(F)F)c3)CC2)cc1,11µM*,nt,16µM*,-50%,?,nt
O=C(NCc1ccccc1)/C(=C/c1ccc([N+](=O)[O-])cc1)NC(=O)c1ccco1,5%,4%,7%,3%,-4%,10
Cc1cc(OCC(=O)NCc2ccncc2)c2c(C)cc(=O)oc2c1,5%,4%,24%,-1%,0%,4
CC(C)(c1ccccc1)c1ccc(OCC(O)CN2CCCC2)cc1 (stereo not given),-13%,0%,?,-29%,?,-67*
c1ccc2c(-c3nnc4n3CCCCC4)c[nH]c2c1,-7%,1%,-16%,0%,?,-4
CCC(Sc1nc2ccsc2c(=O)n1Cc1ccc(C(=O)O)cc1)C(=O)Nc1cccc(OC)c1 (stereo not given),-27%,nt,?,-45%,-29%,5
COc1ccccc1/C=C1/SC(=S)N(C(C)C(=O)NC2C=CS(=O)(=O)C2)C1=O (stereo not given),12%,0%,?,-2%,?,?
Cc1ccc(C)c(OC(=O)CSc2nnc(-c3ccc4c(c3)OCO4)o2)c1,24%,nt,-9%,0%,5%,nt
CCCC(=O)Nc1c(I)cc(I)c(CC(CC)C(=O)O)c1I (stereo not given),nt,nt,0%,nt,8%,nt
Cc1cc(C(=O)CSc2nc(N)cc(N)n2)c(C)n1CCc1ccc(F)cc1,?,-8%,?,-36%,?,-66*
CCOC(=O)[C@H]1[C@H]2COc3cc(OC)ccc3[C@@H]2N2C(=O)N(c3cccc(Cl)c3)C(=O)[C@@]12C,1%,?,29µM*,-29%,?,-2
Cc1cc(NC(=O)CSc2nc3ccccc3c(=O)n2Cc2ccccc2)no1,-4%,2%,-26%,-3%,-3%,2
S=c1nccc(-c2ccc3c(c2)CCO3)[nH]1,12%,170%,?,-7%,10µM*,24
CN(CC(=O)Nc1cccc(F)c1)C(=O)c1ccc(N2CCCC2)c([N+](=O)[O-])c1,13%,-4%,16µM*,0%,16µM*,-14
CCOc1ccc(NC(=O)CSc2nnc(-c3ccccc3)n2N)cc1,-11%,-2%,-28%,28%,1%,-8
CCOC(=O)C1(C)NC(c2cccs2)C2C(=O)N(c3ccc(OC)cc3)C(=O)C21 (stereo not given),34%,-2%,18µM*,0%,10µM*,15
Cc1c(Cl)cccc1NC(=O)CCS(=O)(=O)c1ccc2c(c1)CC(=O)N2C,?,nt,-20%,-13%,-18%,nt
Cc1ccc(-n2nc(C(=O)Nc3ccc(C)c(F)c3)c3c4ccccc4n(C)c3c2=O)cc1,27%,nt,0%,0%,3%,nt
CCOc1ccccc1NC(=O)CSc1nc2c(c(=O)n(C)c(=O)n2C)n1C,3%,0%,?,-9%,-18%,21
SMILES,TGFb inhibitor,ASM inhibitor,DT40 TDP1 no CPT,HepG2 viability,TDP1 cell CPT,IL-1B inflam inh
COc1ccc(C(C)NC(=O)CN(c2cc(OC)ccc2OC)S(=O)(=O)c2ccccc2)cc1 (stereo not given),-16%,nt,?,-31%,21µM*,nt
O=[N+]([O-])c1cc(-c2csc(NC(CO)c3nc4ccccc4n3CCOCCO)n2)ccc1Cl (stereo not given),?,-17%,18µM*,-3%,?,0
CC(=O)c1c(N2CCCCC2)nc(=S)n(Cc2ccccc2)c1C,4%,1%,?,-9%,26µM*,-18
O=C(CN1C(=O)COc2ccc(S(=O)(=O)N3CCCC3)cc21)NCCc1ccc(Cl)cc1,?,nt,23µM*,-1%,?,nt
CSCCC(c1nc2ccccc2[nH]1)n1c(=O)c(-c2cccnc2)nc2ccccc21 (stereo not given),nt,nt,-21%,nt,-9%,?
O=c1c2cc(Br)ccc2nc(-c2ccc(Cl)cc2)n1O,-3%,-4%,?,-13%,?,7
CCOC(=O)N1CCN(Cc2c(F)cccc2Cl)CC1,-9%,3%,-17%,2%,?,15
CCN(CC)c1ccc(C(=O)Nc2ccc3nc(N(CC)CC)cc(C)c3c2)cc1,0%,nt,?,-31%,?,nt
O=S(=O)(Nc1cccc(-c2nnco2)c1)c1ccc(F)cc1F,7%,3%,7%,10%,?,-11
O=C(Nc1ccccc1)C1Cc2c(-c3ccc(Cl)cc3)ccnc2O1 (stereo not given),-14%,nt,?,0%,?,-51*
Clc1ccc(CN2CCc3nc(Nc4ccc5c(c4)OCCO5)ncc3C2)cc1,?,nt,13µM*,-30%,16µM*,nt
COc1ccc(-c2cc(C(=O)N/N=C/c3ccc4c(c3)OCO4)c3ccccc3n2)c(OC)c1,-1%,-1%,1.8µM*,11µM*,9.2µM*,-17
Cc1ccc(C2=NOC(=O)/C2=C\C=C\c2ccccc2)cc1,?,0%,4.6µM*,9%,4.6µM*,-96*
O=C(CN1CCCc2ccccc21)Nc1ccc(F)cc1[N+](=O)[O-],-14%,-3%,-4%,-35%,?,17
O=C(Cc1ccccc1)N/N=C/c1ccc2cccc(O)c2n1,?,-4%,2.6µM*,-16%,2.1µM*,-18
CCCCCCN1C[C@H](n2cc(COC(=O)c3ccccc3)nn2)[C@@H](O)C[C@@H]1c1ccccc1,?,nt,23µM*,-93%,?,24
CC1CCN(CCCC(=O)c2ccc(F)cc2)CC1,nt,nt,-12%,nt,-5%,nt
